Results: PubChem BioAssay

Test: growth of efflux-deficient E. coli DRC39 – strain DRC39, OD650, 24 h, E. coli filamentation inducers, primary screen (AID 1178);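 further: growth measured as culture turbidity by optical density at 650 nm; test concentration not given here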
Settings: E. coli DRC39 acrAB, higher = more signal, called active from +8 up or from −8 down

z-score, inactive:
C=CC[C@@H]1C=C[C@H](ON=CC[C@@H]2C=C[C@H](OC(C)=O)[C@@H](COC(C)=O)O2)[C@@H](CO)O1 0.879
C=CC[C@@H]1C=C[C@H](ON=C(C)CCN2CCCc3nc(C)c(C)cc32)[C@@H](CO)O1 0.382
CC(=O)OC[C@H]1O[C@H](CC=NO[C@H](C)c2cn([C@@H]3COC[C@H]3O)nn2)C=C[C@@H]1OC(C)=O -0.716
CC(=O)OC[C@H]1O[C@H](CCON=C(C)CCN2CCCc3nc(C)c(C)cc32)C=C[C@@H]1OC(C)=O 0.565
CO[C@H]1COC(=O)[C@H](CCSC)NC(=O)CC=C[C@@H](C)[C@H](OC)COC(=O)[C@@H](OCc2ccccc2)C=C[C@@H]1C 0.345
CN1CCc2nc(-c3ccccc3)c(-c3ccccc3)cc2C1 0.38
CON=C(C)CCN1CCc2nc(-c3ccccc3)c(-c3ccccc3)cc2C1 0.83
CCN1C(=O)[C@H]2[C@@H]3C(=CC[C@H]2C1=O)C(=O)[C@H]1O[C@H]1[C@H]3O -0.615
CC(C)C(=O)N[C@H]1CCCN1C(=O)C=Cc1ccccc1 -0.0435
CCOC(=O)[C@H](CC(C)C)NC(=O)CCC1CC(OC(=O)NCc2ccc3c(c2)OCO3)CC2(CCCC(COC(=O)NCCC(C)C)O2)O1 (some centres not stated) 1
COC(=O)CC=C[C@@H](C)[C@@H](C=NOC[C@@H](O)COCc1ccco1)NS(=O)(=O)c1ccc(C)cc1 0.388
CON=C(C)CCN1CCCCc2nc(C)c(C)cc21 0.852
